93 molecules from ChEMBL document CHEMBL3988442, “University of Dundee, Small-Polar-MMV Screening Library” (2021) can be followed below.

Structures are written as SMILES. The whole screen tested about 69,000 compounds, of which about 950 (1.4%) showed an effect of 50% or more. What follows is part of a selection rich in strong results, with near analogues and random picks from the rest.

In the test the test system is Mycobacterium tuberculosis. Briefly: Cornell M. t heat shock assay. Also: in the data most compounds retested in dose-response had high values. Type of test: functional, organism-based. Details: dose or concentration left out as unconfirmed.
With `Cc1ccc([C@]2(O)CC[C@H]3CN(Cc4cccc(F)c4F)C[C@H]32)nc1.O=C(O)CC(O)(CC(=O)O)C(=O)O`, the “Percent Effect” value is 2.948%.

Consider `CC(=O)Nc1nc(C(=O)NC(C)c2ccc(F)cc2)cs1` (stereo not drawn), for which the “Percent Effect” value is reported as 8.426%.

Turning to `COCC(=O)NC1CC2(CCN(CCN(C)C)CC2)c2ccccc21` (stereo not drawn), the “Percent Effect” value was 10.28%.

Consider `CS(=O)(=O)N[C@@H]1CCO[C@]2(CCN(C(=O)c3cnccn3)C2)C1`, for which the “Percent Effect” value was 9.518%.

As to `COc1ccc(CN(Cc2cncn2C)CC2CCCO2)cc1.O=C(O)CC(O)(CC(=O)O)C(=O)O` (stereo not drawn), the “Percent Effect” value turned out to be 1.542%.

For `Cc1c(NC(=O)c2ccc(Br)cc2)c(C(=O)N(C)C)nn1C`, the “Percent Effect” value was 5.328%.

As for `CCOCC1CN(Cc2ccoc2)Cc2nn(C)cc21.O=C(O)C(F)(F)F` (stereo not drawn), the “Percent Effect” value is -18.76%.

On to `CCO[C@@H]1CC[C@H]2[C@H]1OCCN2CC1CCC1.O=C(O)C(F)(F)F`, for which the “Percent Effect” value is on record as -27.51%.

In the case of `COCCN1C(=O)C[C@H]2[C@H]1CCN2Cc1ccccc1.O=C(O)C(F)(F)F`, the “Percent Effect” value is 3.349%.

With `CCOC1COC2(CCN(C(=O)c3cccc(C)n3)CC2)C1.O=C(O)C(F)(F)F` (stereo not drawn), the “Percent Effect” value amounted to 18.32%.

As for `Cc1cnn(CC2CCCN2CC(=O)Nc2nncs2)c1` (stereo not drawn), the “Percent Effect” value is -6.011%.

For the molecule `Cc1nn(C)c(C)c1C1CCCN1Cc1nc(N)c2ccccc2n1` (stereo not drawn), the “Percent Effect” value is recorded as -13.27%.

Turning to `CC(CNS(N)(=O)=O)Oc1cccc(Cl)c1` (stereo not drawn), the “Percent Effect” value is on record as -31.66%.

Take `O=C(O)C(F)(F)F.O=C(c1ccco1)N1CCCC2(CCN(c3nncs3)C2)C1` (stereo not drawn): the “Percent Effect” value is 42.37%.

On to `CN(C)c1nc2c(c(N(C)Cc3n[nH]c4c3CCCC4)n1)CCNCC2`, for which the “Percent Effect” value is 31.61%.

For the molecule `CCc1cc(NC2CCOCC2)n2nc(C)c(C)c2n1`, the “Percent Effect” value was -7.332%.

Take `Cc1noc(C)c1CN1CCc2ncnc(-c3ccncc3)c2CC1.O=C(O)C(F)(F)F.O=C(O)C(F)(F)F`: the “Percent Effect” value is 7.897%.

As for `COc1ccc(CN2CCn3cccc3C2C)cc1F` (stereo not drawn), the “Percent Effect” value was 13.47%.

Regarding `C1CC(CN2C[C@H]3CC[C@@H]2CN(Cc2noc(C4CCCC4)n2)C3)C1`, the “Percent Effect” value is 69.475%.

Take `Cc1cccc(C2CCCN2S(=O)(=O)N(C)C)n1` (stereo not drawn): the “Percent Effect” value was -7.65%.

For `CCc1n[nH]c(C2CN(Cc3ncc(CC)o3)CCO2)n1` (stereo not drawn), the “Percent Effect” value came out at -30.6%.

As to `Cc1cc(Cc2cccc(C(F)(F)F)c2)cc(C2CCCNC2)n1` (stereo not drawn), the “Percent Effect” value is reported as 52.39%.

For the molecule `O=C(O)C(F)(F)F.O=C(c1cnccn1)N1C[C@@H]2C[C@@H](c3nc(C4CC4)cs3)O[C@@H]2C1`, the “Percent Effect” value is reported as 1.274%.

Consider `Cc1nc(NC(=O)C2(C)CN(C)CCO2)sc1C.Cl` (stereo not drawn), for which the “Percent Effect” value came out at -1.317%.

For `O=C(CN1CCCC(c2ccn[nH]2)C1)Nc1nncs1` (stereo not drawn), the “Percent Effect” value was found to be 98.23%.

On to `CCCc1cncnc1N1CCC(NCc2cc3ccccc3[nH]2)CC1`, for which the “Percent Effect” value is reported as 103.5%.

Turning to `Cl.O=C(c1cccc(F)c1)N1CCCC1c1ncc2c(n1)CCNC2` (stereo not drawn), the “Percent Effect” value is listed as -29.7%.

In the case of `CN(C)CC(=O)N1CCC2(CC1)CN(Cc1cccnc1)C(=O)CO2`, the “Percent Effect” value was -16.01%.

As for `COc1ccc(NC(=O)Cn2nc(C)c(C(C)=O)c2C)cc1`, the “Percent Effect” value is reported as 105.6%.

On to `Cc1nc(CN(C)C2CCN(CCCc3ccccc3)C2)no1` (stereo not drawn), for which the “Percent Effect” value came out at -13.87%.

Turning to `CC(C)c1nn(C)c(Cl)c1CNCc1ccc2c(c1)OCO2.Cl`, the “Percent Effect” value is recorded as 15.25%.

In the case of `CC(C)(C)c1cc(CN2C[C@@H]3CC[C@H](C2)N(Cc2ccccn2)C3)n[nH]1`, the “Percent Effect” value was found to be 82.46%.

For the molecule `CS(=O)(=O)NCCn1ccc(-c2cccs2)n1`, the “Percent Effect” value was 0.1994%.

`OC1CCN(C2CCN(c3ccc(Cn4ccnc4)cn3)CC2)CC1`: the “Percent Effect” value came to 13.23%.

Turning to `Cc1ccc(Cl)cc1N1CCC(CNC(=O)Cn2cccn2)C1` (stereo not drawn), the “Percent Effect” value is on record as 6.122%.

Take `Cc1ccc(N2CC[C@@H]3[C@@H]2CCN3C(=O)Cc2cccs2)nn1.O=C(O)C(F)(F)F`: the “Percent Effect” value was 1.861%.

For `COc1ncccc1C(=O)N1CC[C@H]2C[C@H](c3nnc(C)[nH]3)O[C@@H]2C1.O=C(O)C(F)(F)F`, the “Percent Effect” value was found to be -43.18%.

For the molecule `Cc1cnn(CCNCc2csc(COc3ccccc3)n2)c1`, the “Percent Effect” value is recorded as 103.7%.

As for `Cc1cnc2cc(C3CCN(C(=O)c4ccncc4)CC3)[nH]c2n1`, the “Percent Effect” value is on record as 11.57%.

Regarding `COc1cc(CN2CCCC2)ccc1Oc1ncccc1C(F)(F)F`, the “Percent Effect” value is -12.36%.

Take `Cc1cc(N(C)Cc2c(C)noc2C)n2nc(C)c(C)c2n1`: the “Percent Effect” value is listed as -31.35%.

For the molecule `CC(C)COC(=O)N1CC(=O)N(Cc2ccc(Cl)cc2)CC(O)C1` (stereo not drawn), the “Percent Effect” value was 47.42%.

As for `Cc1cnn(CC2CCCN2Cc2nc3ccccc3c(=O)[nH]2)c1` (stereo not drawn), the “Percent Effect” value is reported as 89.62%.

For `Cc1cc(C2CCCN(CC(=O)Nc3nc4c(s3)CCC4)C2)n[nH]1` (stereo not drawn), the “Percent Effect” value came out at 104%.

On to `O=C(O)C(F)(F)F.O=C(c1cccc(O)c1)N1CCC2(CCN2c2ncccn2)C1` (stereo not drawn), for which the “Percent Effect” value is 1.113%.

Consider `CC(C)c1nc(CN2CCCCC2)cs1`, for which the “Percent Effect” value is listed as 0.8394%.

Turning to `COC(=O)c1cccc(S(=O)(=O)Nc2ncc(C)s2)c1`, the “Percent Effect” value is 1.16%.

With `Cc1nn(C)cc1CN(Cc1ccccn1)Cc1ccccc1Cl`, the “Percent Effect” value came out at 53.11%.

With `c1cnn(CC2CN(c3ncnc4ccsc34)CCO2)c1` (stereo not drawn), the “Percent Effect” value is recorded as 105.5%.

As to `CCC(C)(C)NC(=O)c1ncn2c1CN(C)S(=O)(=O)c1ccccc1-2.O=C(O)C(F)(F)F`, the “Percent Effect” value is recorded as -13.28%.

Take `Cc1ccccc1C(=O)N1C[C@@H]2OCCN(c3ncccn3)[C@@H]2C1.O=C(O)C(F)(F)F`: the “Percent Effect” value amounted to -16.98%.

As for `CC(C)CCN1C[C@H]2C[C@H](C(=O)N3CCCC3)[C@@H](C1)O2.O=C(O)C(F)(F)F`, the “Percent Effect” value is reported as 37.85%.

As to `O=C(CCc1ccccc1)C1CCCN(Cc2cncn2C2CC2)C1` (stereo not drawn), the “Percent Effect” value was determined as 5.776%.

On to `Cc1nc(CN(C)C)cc(N2CCCC(COc3ccc(F)cc3)C2)n1` (stereo not drawn), for which the “Percent Effect” value came to 82.2%.

For `CC(=O)N[C@@H]1CN(C(=O)c2cccc(C(F)(F)F)c2)C[C@H]1O`, the “Percent Effect” value was -5.977%.

In the case of `CC(C)Cc1ccc(C(=O)Cn2cnnc2[S+](C)[O-])cc1` (stereo not drawn), the “Percent Effect” value is reported as 59.76%.

For the molecule `O=C(c1cc(-c2ccn(CC3CC3)n2)n2ccccc12)N1CCCO1`, the “Percent Effect” value is listed as 3.9%.

As for `O=C1N(Cc2ccc(F)cc2)CCCC12CCN(C1CCSCC1)C2` (stereo not drawn), the “Percent Effect” value is 56.84%.

In the case of `O=C(CC1CCCC1)N1C[C@H](Oc2cccnc2)[C@H]2OCCC[C@H]21.O=C(O)C(F)(F)F`, the “Percent Effect” value is 0.71%.

On to `CC1CCCN(c2ncc(-c3ccccc3F)c(-c3nccn3C)n2)C1` (stereo not drawn), for which the “Percent Effect” value came out at 84.22%.

For the molecule `O=C(O)C(F)(F)F.c1cnc(N2CCO[C@H]3CN(CC4CCC4)C[C@H]32)cn1`, the “Percent Effect” value was 6.326%.

Consider `CC(=O)N1CCc2c(nc(N(C)C)nc2NC(C)Cc2cccs2)C1` (stereo not drawn), for which the “Percent Effect” value is listed as 23.93%.

For the molecule `CCOCCCn1c(NC(=O)c2cnc(C)s2)nc2ccccc21`, the “Percent Effect” value was -7.023%.

Regarding `Cc1cc(C(=O)N2CCN(c3nc4ccccc4s3)CC2)no1`, the “Percent Effect” value amounted to -15.49%.

With `Cc1cc(NCCO)nc(-c2ccccc2O)n1`, the “Percent Effect” value is 5.939%.

For `CCCc1nc(NCCCOC)c2c(n1)c(C)nn2CC`, the “Percent Effect” value is -13.02%.

As for `COC[C@@]12CCC[C@@H]1CN(C(=O)Cc1ccccn1)C2.O=C(O)C(F)(F)F`, the “Percent Effect” value was 12.87%.

As for `Cc1nc(CN2CCC3(C2)CN(Cc2ccco2)C3)cs1`, the “Percent Effect” value was 18.48%.

For the molecule `COc1cc(CN2CC(=O)N(c3ccc(C)cc3)CC2C)cc(OC)c1` (stereo not drawn), the “Percent Effect” value is 23.62%.

In the case of `O=C(C1CC1)N1CCN(Cc2ccncc2)c2ncccc2C1.O=C(O)C(F)(F)F.O=C(O)C(F)(F)F`, the “Percent Effect” value came out at -4.601%.

On to `Cc1c(Cl)cccc1S(=O)(=O)N1C[C@@H]2CC[C@H](C1)N(C)C2=O`, for which the “Percent Effect” value stood at -18.96%.

With `CCn1cc2c(n1)CN(Cc1nccs1)CC2COCC1CC1.O=C(O)C(F)(F)F` (stereo not drawn), the “Percent Effect” value stood at 3.982%.

Regarding `CN(C)[C@@H]1CCN(C(=O)c2ccccn2)[C@H]1Cc1ccncc1`, the “Percent Effect” value was 0.1149%.

Turning to `COc1ccc2[nH]cc(C(=O)CNc3nccs3)c2c1.I`, the “Percent Effect” value was 0.8623%.

As to `Nc1nc(CN2CCCCC2Cn2cncn2)nc2ccccc12` (stereo not drawn), the “Percent Effect” value was found to be -45.18%.

Take `Cc1noc(C)c1CN1CCO[C@H]2CN(Cc3nccn3C)C[C@H]21.O=C(O)C(F)(F)F.O=C(O)C(F)(F)F`: the “Percent Effect” value is given as -6.105%.

For the molecule `Cn1cc(-c2nc(CN3CCc4c(ncn4C4CC4)C3)cs2)cn1`, the “Percent Effect” value is on record as 19.08%.

Take `OC(CN1CCN(CC2CC2)CC1)c1ccc(Br)cc1` (stereo not drawn): the “Percent Effect” value is 6.961%.

`COc1ccccc1C(=O)N1CCOC2(CCCN(C(C)=O)C2)C1` (stereo not drawn): the “Percent Effect” value is 71.6%.

On to `CN(C)C(=O)[C@@H]1C[C@@H]2CCN(Cc3nccs3)C[C@@H]2O1.O=C(O)C(F)(F)F`, for which the “Percent Effect” value worked out at -1.901%.

Take `O=CO.c1cc2nccc(CC3CCCN(C4CCOCC4)CC3)c2cn1` (stereo not drawn): the “Percent Effect” value is -0.8025%.

`O=C(NCc1cnn2cccnc12)c1cccc(CC2CCNCC2)c1`: the “Percent Effect” value worked out at 70.42%.

Take `Cl.Cl.NCC1CN(c2ncnc3[nH]cnc23)CCO1` (stereo not drawn): the “Percent Effect” value is given as -17.53%.

Take `O=C(O)C(F)(F)F.O=C(c1ccco1)N1CCO[C@@H]2CN(CC3CC3)CC[C@@H]2C1`: the “Percent Effect” value turned out to be -6.108%.

`O=C(O)C1(Oc2ccc3c(c2)OCO3)CCN(C2CCOCC2)CC1`: the “Percent Effect” value is -2.757%.

`Fc1ccc(N2CCCN(c3ccc(Cn4ccnc4)cn3)CC2)cc1`: the “Percent Effect” value turned out to be 107.2%.

As for `Cc1ccc(CN(C)C(=O)CN2CCCC2c2cnn(C)c2)o1` (stereo not drawn), the “Percent Effect” value was 15.31%.

In the case of `CC(C)N(C)Cc1cnc2n1CCN(S(=O)(=O)c1ccccc1)C2.O=C(O)C(F)(F)F`, the “Percent Effect” value is -26.7%.

Consider `COc1ccc(CN(C)CC(O)COCc2ccccc2Cl)c(OC)c1.O=C(O)C(=O)O` (stereo not drawn), for which the “Percent Effect” value turned out to be 10.76%.

With `CN1[C@H]2CC[C@@H]1CN(c1nc(-c3ccncc3)nc3c1cnn3C)CC2`, the “Percent Effect” value was -0.0303%.

As for `O=C(CCC1CCCO1)NCCCO` (stereo not drawn), the “Percent Effect” value is on record as -7.133%.

For the molecule `COc1ccc(CCNC(=O)Nc2cc(C)nn2C)cc1`, the “Percent Effect” value was found to be 8.379%.

As to `Cc1cnn(CCNCc2csc(-c3ccccc3)n2)c1`, the “Percent Effect” value worked out at 104.4%.
